Experimental data reported in PubChem BioAssay (NCATS).
Where “and” joins values, the source holds several entries; their conditions need not be identical. Equal values may be shown once. Results filed as inconclusive are left out. Calls of active or inactive are those of the source. The call rests on the fitted dose curve; in most records, active means well fitted curve in the direction sought with a large enough effect; inconclusive means small, poorly fitted or top-dose-only effect, or another doubt; inactive means no such curve, though single readings can be large; an effect the other way counts as inactive or inconclusive.

Columns and labels:
[1] = target: Cytochrome P450 3A7 (Homo sapiens) (UniProt P24462); assay: Cytochrome P450 family 3 subfamily A member 7 (CYP3A7) small molecule antagonists: luciferase biochemical qHTS assay (AID 1963596); further: nearly all actives have a fitted effect of over 40% in size; further: potency means the concentration at half of the fitted maximal effect
Sequence of Cytochrome P450 3A7 (Homo sapiens) (P24462 whole entry, looked up): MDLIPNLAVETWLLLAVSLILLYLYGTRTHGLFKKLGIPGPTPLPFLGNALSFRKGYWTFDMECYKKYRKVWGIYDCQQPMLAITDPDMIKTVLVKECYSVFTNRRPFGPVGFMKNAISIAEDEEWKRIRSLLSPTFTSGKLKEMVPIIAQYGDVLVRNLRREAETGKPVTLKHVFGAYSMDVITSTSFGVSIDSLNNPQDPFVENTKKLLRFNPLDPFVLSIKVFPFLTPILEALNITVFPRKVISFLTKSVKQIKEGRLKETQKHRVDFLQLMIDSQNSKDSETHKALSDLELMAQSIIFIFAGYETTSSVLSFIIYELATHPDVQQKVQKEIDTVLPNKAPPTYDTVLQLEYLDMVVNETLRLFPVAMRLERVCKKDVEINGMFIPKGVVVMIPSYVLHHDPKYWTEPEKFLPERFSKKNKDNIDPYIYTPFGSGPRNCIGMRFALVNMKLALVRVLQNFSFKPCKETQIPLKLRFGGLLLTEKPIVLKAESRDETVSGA
Procedure, shortened: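 Luminescence read-out (relative luminescence units) after 20 min with detection reagent, which stops the reaction. Enzyme, proluciferin substrate and compound preincubated 10 min, RT; NADPH regeneration system then started 1 h reaction. Ketoconazole as positive control.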

[2] = Viability qHTS for spleen associated tyrosine kinase inhibitor (SYKi) naive MV4-11 cells (AID 1963823); further: nearly all actives have a fitted effect of over 40% in size; further: potency means the concentration at half of the fitted maximal effect
Procedure, shortened: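 Seeding of 500 SYKi-naive MV4-11 cells per well onto pre-dispensed compounds preceded a 72 hr incubation at 37 C. Luminescent CellTiter-Glo signal, read after 10 min at room temperature, reflected viable cells.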

[3] = Viability qHTS for spleen associated tyrosine kinase inhibitor (SYKi) drug resistant MV4-11 cells (AID 1963824); further: nearly all actives have a fitted effect of over 35% in size; further: potency means the concentration at half of the fitted maximal effect
Procedure, shortened: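 CellTiter-Glo luminescence, read 10 min after reagent addition, reports viability after a 72 hr compound exposure. Cells are an MV4-11 line made resistant to SYK inhibition, seeded at 500 per well onto compound-containing plates.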

[4] = Cellular viability qHTS for adrenocortical cancer (ACC) cell line NCI-H295R (AID 1963990); further: nearly all actives have a fitted effect of over 60% in size; further: potency means the concentration at half of the fitted maximal effect
Procedure, shortened: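 Viability of NCI-H295R after 48 h of treatment (final up to 46 uM) measured through cellular ATP luminescence.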

[5] = Cellular viability qHTS for adrenocortical cancer (ACC) cell line SW-13 (AID 1963989); settings: SW-13 ACC cells viability, CellTiter-Glo, 48 h; activity (max response): hits give low values; further: nearly all actives have a fitted effect of over 65% in size; further: potency means the concentration at half of the fitted maximal effect;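 on activity (max response): cells grown in serum-free medium with ITS supplement; on the % scale 0 is the no-effect control and ±100 the full control effect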
Procedure, shortened: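 Here, serum-free SW-13 cultures were dosed up to 46 uM. Following 48 h, ATP-dependent luminescence (CellTiter-Glo) reported viable cells, and logistic modeling produced IC50 values.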

[6] = Quantitative highthroughput screen to assess conditional lethalithy of P12 Ichikawa cells grown in Human Plasma-Like Medium with dialyzed fetal bovine serum (HPLM+ds) (AID 1963879); settings: Potency: viability; further: series mostly up to about 46 µM; nearly all actives have a fitted effect of over 35% in size
Procedure, shortened: (§1)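 Each medium arm—HPLM with 10% dialyzed FBS, or RPMI1640 with 5 mM glucose and 10% untreated or dialyzed FBS—was screened against an 11-point, 3-fold compound titration for 48 h at 37 °C, with CellTiter-Glo luminescence as endpoint.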

[7] = Quantitative highthroughput screen to assess conditional lethalithy of P12 Ichikawa cells grown in RPMI1640 with dialyzed fetal bovine serum (RPMI+ds) (AID 1963880); settings: Potency: P12-Ichikawa viability;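 further: 100% = DMSO wells and 0% = empty wells on each plate; nearly all actives have a fitted effect of over 35% in size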
Procedure, shortened: as §1

[8] = Quantitative highthroughput screen to assess conditional lethalithy of P12 Ichikawa cells grown in RPMI1640 with untreated serum (RPMI+s) (AID 1963881); settings: Potency: viability;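 further: series mostly up to about 46 µM; 100% = DMSO wells and 0% = empty wells without cells; nearly all actives have a fitted effect of over 35% in size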
Procedure, shortened: as §1

[9] = Quantitative highthroughput screen to assess conditional lethalithy of SEM cells grown in Human Plasma-Like Medium with dialyzed fetal bovine serum (HPLM+ds) (AID 1963882)
Procedure, shortened: as §1

[10] = Quantitative highthroughput screen to assess conditional lethalithy of SEM cells grown in RPMI1640 with unreated serum (RPMI+s) (AID 1963883)
Procedure, shortened: as §1

CC1OC(C)OC(C)O1 (stereo not given)
inactive: Potency [1] | Potency [2] | Potency [3] | Potency [4]

CC(C)C(Br)C(=O)NC(N)=O (stereo not given)
inactive: Potency [1] | Potency [2] | Potency [3] | activity (max response) [5] -7.38% | Potency [4]

O=C1c2ccccc2C(=O)c2ccccc21
inactive: Potency [1] | Potency [2] | Potency [3] | activity (max response) [5] 3.51% | Potency [4]

Cc1ccc(Cl)c(O)c1
inactive: Potency [1] | Potency [2] | Potency [3] | activity (max response) [5] 12.5% | Potency [4]

O=C(O)c1ccc(=O)[nH]c1
inactive: Potency [1] | Potency [2] | Potency [3] | activity (max response) [5] 7.49% | Potency [4]

C#CC(O)(C=CCl)CC (stereo not given)
inactive: Potency [1] | Potency [2] | activity (max response) [5] 7.7% | Potency [4]

C[C@H]1[C@@H]2Cc3ccc(O)cc3[C@@]1(C)CCN2C
inactive: Potency [1] | Potency [2] | activity (max response) [5] -10.9% | Potency [4]

COP(=S)(OC)Oc1cc(Cl)c(Cl)cc1Cl
active: Potency [1] 13.8 µM
inactive: Potency [2] | Potency [3] | Potency [4]

C[C@@H]1O[C@@H](O[C@H]2C[C@@H](O)[C@]3(CO)[C@H]4[C@H](O)C[C@]5(C)[C@@H](C6=CC(=O)OC6)CC[C@]5(O)[C@@H]4CC[C@]3(O)C2)[C@H](O)[C@H](O)[C@H]1O
active: Potency [2] 119 nM and 79.6 nM and 46.8 nM | Potency [3] 84.1 nM and 63.2 nM and 33.2 nM | Potency [5] 20.6 nM and 44.7 nM | Potency [4] 36.6 nM and 56.2 nM
inactive: Potency [1]

CN(C)[C@@H]1C(=O)C(C(N)=O)=C(O)[C@@]2(O)C(=O)C3=C(O)c4c(O)cccc4[C@@](C)(O)[C@H]3[C@H](O)[C@@H]12
inactive: Potency [1] | Potency [2] | Potency [6] | Potency [7] | Potency [8] | Potency [9] | Potency [10] | activity (max response) [5] 4.8% | Potency [4]

NC(=O)CN1CCCC1=O
inactive: Potency [1] | Potency [2] | activity (max response) [5] 11.9%

O=C(O)CCCCCCNC1c2ccccc2CCc2ccccc21
inactive: Potency [1] | Potency [3] | activity (max response) [5] 1.72% | Potency [4]
active: Potency [2] 473 nM

Nc1ccccc1C(=O)O
inactive: Potency [1] | Potency [2] | Potency [4]

CC1NCCOC1c1ccccc1 (stereo not given)
inactive: Potency [1] | Potency [2] | activity (max response) [5] -0.553% | Potency [4]

C1CCC(NC2CCCCC2)CC1
inactive: Potency [1] | Potency [2] | Potency [3] | Potency [4]

OC(O)C(Cl)(Cl)Cl
inactive: Potency [1] | Potency [2] | Potency [3] | activity (max response) [5] 12.7% | Potency [4]

COC(=O)[C@@H](N)CCCN/C(N)=N/[N+](=O)[O-]
inactive: Potency [1] | Potency [2] | Potency [3] | activity (max response) [5] 3% | Potency [4]

C=CCN1CC[C@]23c4c5ccc(O)c4O[C@H]2C(=O)CC[C@@]3(O)[C@H]1C5
inactive: Potency [1] | Potency [2] | Potency [3] | activity (max response) [5] -2.59% | Potency [4]

COc1cccc([C@@]2(O)CCCC[C@@H]2CN(C)C)c1
inactive: Potency [1] | Potency [3] | Potency [4]

C[C@H](N)[C@H](O)c1ccc(O)c(O)c1
inactive: Potency [1] | Potency [3] | activity (max response) [5] 5.15% | Potency [4]

COCCOCCO
inactive: Potency [1] | Potency [3] | activity (max response) [5] -1.21% | Potency [4]
